± gives the standard deviation.
These sequences were tested on MILI (PIWIL2) piRISC loaded with L1MC piRNA (26 nt) (assay: pre-steady-state target cleavage rate (min^-1); guide: L1MC piRNA 5'p-UAACUAAAUACUAUGCAAGCUGUAGG; MIWI and MILI are mouse PIWI proteins and EfPiwi is from a freshwater sponge; tags in brackets are library labels; higher = faster piRNA-guided slicing of the target). Details: auxiliary factor: 500 nM mouse GTSF1.
In short: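 Cleave-'n-Seq: 1 nM active affinity-purified piRISC with one synthetic guide and 0.1 nM transcribed, DNA-blocked target RNA library were mixed, with or without 500 nM GTSF1 partner protein, in HEPES–potassium acetate buffer at 33 °C for 0–8 or 0–960 min. Uncleaved targets were sequenced and normalised to depth and to weakly complementary targets, three trials were pooled, and k3 was capped at 0.0001 min^-1. The pre-steady-state cleavage rate was fitted […].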

Sequence	pre-steady-state target cleavage rate
UCCUGCUACAGCUUGCAUAGUAUAAACAAA	0.0722 ± 0.022
UCCUGGAUGUGCUUGCAUUGUAUUUAGAAA	0.0114 ± 0.0047
UCCUGGAUGUCGAACGUUGAGUAUUUAGUUA	< 0.0001
UCCUGGAUGUGCUUGCAUAGUAUUUAUUUA	0.0305 ± 0.011
UCCUGGAUCAGCUUGGAUAGAAUUUAGUUA	0.0242 ± 0.0065
UCCUGGUACAGCUUGCUAAGUAUUUACAAA	0.0119 ± 0.0056
UCCUGGAUGAGCUUGCAUAGAAAUUAGUUA	0.0228 ± 0.0075
UCCUGGAUGUCCUACCAUAGUAUUUAGUAA	0.021 ± 0.0077
UCCUGGAUGUCGUUGCAUAGUAUUUAGAUA	0.0436 ± 0.017
UCCUGGAUCAGCUUGCAUAGUAUUUCAGUUA	0.162 ± 0.028
UCCUGGAUGUCCUACCAUAGUAUUUAGUUA	0.0632 ± 0.015
UCCUGGAUGUCCUUGCAUAGUAUUUAUGUUA	0.0185 ± 0.0059
UCCUGGAUGUCCAUGCAUAGUAUUUACUUA	0.0292 ± 0.0095
UCCUGGAUGUCGAUGCAUAGUUAUUUAGUUA	0.00685 ± 0.0037
UCCUGCUACAGCUUCGUUAGUAUUUAGUAA	0.154 ± 0.033
UCCUGCUACAGCUUGCAAAGUAUUUUCAAA	0.0624 ± 0.02
UCCUGCUACAGCUUGGUAAGUAUUUAGUAA	0.207 ± 0.039
UCCUCCUACUCGUUGCAUAGUAUUUACAAA	0.0372 ± 0.012
UCCUGGAUGUGCUUGCAUAGUCAUUUAGUUA	0.00678 ± 0.0044

Sequence	pre-steady-state target cleavage rate
UCCUGGAUGUCCUUGCAUUGUAUUUACUUA	0.0534 ± 0.012
UCCUGGUACAGCUUGCAUUGUAUUUAGAUA	0.0565 ± 0.016
UCCUGGAUGUCGAUGCAUAGUAUAUAGUAA	0.063 ± 0.013
UCCUGGUACAGCUUGCAUAGAUUUUAGUAA	0.0172 ± 0.008
UCCUGGAUGAGCUUGCAUAGUAUUAAGUAA	0.0732 ± 0.021
UCCUGGAACAGCUUGCAUAGUAAAUAGUAA	0.143 ± 0.035
UCCUGGAUGUCCUUGCAUUGUAUUUAGAUA	0.0401 ± 0.011
UCCUGGAUGUCGUAGCAUAGUUUUUAGUUA	0.00685 ± 0.0041
UCCUCCUACAGCUUGCUAAGUAUUUACAAA	0.0519 ± 0.013
UCCUGGAUGUCCUUGCAUAGUAUUUUCAUA	0.0192 ± 0.0081
UCCUGGAACAGCUUGCAUAGUAUUAACAAA	0.104 ± 0.029
UCCUGGAUGUGCUUGCAUAGUAUUUAGUGA	0.11 ± 0.017
UCCUGGAACUGCUUGCAUAGAAUUUAGUUA	0.0556 ± 0.013
UCCUCCUACAGCUUGCAUUCUAUUUACAAA	0.0257 ± 0.0099
UCCUGGAUGUCGUUCCAUAGUAUUUAGUUA	0.00992 ± 0.0041
UCCUCCUACAGCUUGCAUUCUAUUUAGUUA	0.0458 ± 0.0096
UCCUGGAUGUGCUUGCAUAGAAUUAAGUUA	0.00431 ± 0.003
UCCUGGAACACGUUGCAUAGUAUUUACAAA	0.0879 ± 0.017
